A selection: hits, their analogues and other compounds. The true share with any hit is near 7.3%.
Rab9 prom act = activators of Rab9 promoter; Potency, µM (titrated, usually from 9.22 µM), usual class: activators; 320,000 compounds, 2.8% hits; AID 485297; Huh7 Rab9 promoter-luciferase reporter, luminescence, 24 h; also: nearly all actives have a fitted effect of over 60% in size
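Luminescence read-out: Huh7 cells stably expressing Rab9-luciferase, treated 24 h with compound at 37 °C, then lysed with luciferase reagent for 10 min at ambient before reading.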
ELG1 genotox = inducers of genotoxicity in HEK293T ELG1-luciferase cells. HEK293T ELG1-luciferase reporter, luminescence, 16 h. Potency, µM (top dose mostly 46 µM), hits mostly activators. 330,000 compounds, 1.3% hits. AID 504466; also: nearly all actives have a fitted effect of over 60% in size
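HEK293T cells expressing luciferase-tagged ELG1 were exposed to compound or DMSO vehicle for 16 hr at 37 °C and 5% CO2. Luciferase activity was then measured with ONE-Glo after 30 min at room temperature.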
SMN2 splice up = enhancers of SMN2 splice variant expression | HEK293 SMN2-luciferase splicing reporter, luminescence, 30-36 h | Potency, µM (highest dose often 46.1 µM), hits mostly activators | 210,000 compounds, 2.8% hits; also: nearly all actives have a fitted effect of over 55% in size
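qHTS luciferase splicing reporter: luminescence rises when SMN2 exon 7 is included in transfected HEK293 cells. Compound exposure lasted 30-36 h at 37C, with 4.5 mM final sodium butyrate as control, followed by a ONE-Glo read.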
NPC1 prom act = activators of NPC1 promoter. Potency, µM (titrated, usually from 9.22 µM), usual class: activators. 320,000 compounds, 2.4% hits. Huh7 NPC1 promoter luciferase reporter, 24 h. AID 485313; also: nearly all actives have a fitted effect of over 60% in size
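Quantitative HTS used a cell-based reporter: Huh7 cells stably bearing the NPC1 promoter upstream of luciferase were treated with compounds for 24 h, and promoter activation was read as luminescence.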
p53 reactivation = mutant p53 re-activation in reporter cells. H1299 p53-A138V BP100-luciferase reporter, luminescence, 24 h. Potency, µM (top dose mostly 92.2 µM), actives largely listed as activators. 320,000 compounds, 0.063% hits; also: nearly all actives have a fitted effect of over 45% in size
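H1299 (p53-null), stable ts p53-A138V + BP100-Luc; 1000 cells/well, Opti-MEM/10% FBS; cpd 4 pt, 1:5; 24 h, 37 deg C, 5% CO2; detection reagent 10 min RT; luminescence.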
FLuc modulator = counter-screen for miR-21 project: firefly luciferase inhibitors or activators | P08659 | purified FLuc, Km substrates, luminescence inhibition | Potency, µM (highest dose often 57.5 µM), hits mostly inhibitors | 360,000 compounds, 6.9% hits | AID 588342; also: nearly all actives have a fitted effect of over 55% in size
Target sequence (P08659 whole entry, looked up): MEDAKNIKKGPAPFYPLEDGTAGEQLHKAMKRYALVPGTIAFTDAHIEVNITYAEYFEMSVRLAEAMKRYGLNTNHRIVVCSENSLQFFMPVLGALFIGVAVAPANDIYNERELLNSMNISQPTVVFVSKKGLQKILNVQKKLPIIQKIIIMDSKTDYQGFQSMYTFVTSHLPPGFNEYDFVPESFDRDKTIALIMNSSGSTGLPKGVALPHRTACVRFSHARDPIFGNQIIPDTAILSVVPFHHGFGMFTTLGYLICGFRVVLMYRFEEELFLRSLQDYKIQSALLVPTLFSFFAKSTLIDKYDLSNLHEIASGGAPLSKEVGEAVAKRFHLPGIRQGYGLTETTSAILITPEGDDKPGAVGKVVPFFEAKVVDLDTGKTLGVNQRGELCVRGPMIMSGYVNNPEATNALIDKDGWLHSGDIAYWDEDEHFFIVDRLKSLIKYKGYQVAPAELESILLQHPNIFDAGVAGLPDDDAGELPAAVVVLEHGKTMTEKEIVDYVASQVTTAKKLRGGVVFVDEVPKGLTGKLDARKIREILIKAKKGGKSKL
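Biochemical qHTS of compounds, final roughly 60 µM downward over six points, against 10 nM purified firefly luciferase using Km concentrations of substrates (10 uM D-luciferin, 10 uM ATP) in Tris acetate pH 7.5 buffer; luminescence output.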
A number is an active result; [ ] = remark or other dose. Calls follow the shape of the dose curve; as a rule, active = well fitted curve in the direction sought with a large enough effect; inconclusive = small, poorly fitted or top-dose-only effect, or another doubt; inactive = no such curve, though single readings can be large; an effect the other way counts as inactive or inconclusive.

What do the screens show for `O=S(=O)(c1ccc2c(c1)CCC2)N1CCNCC1`?
Rab9 prom act: inactive; ELG1 genotox: inactive; NPC1 prom act: inactive; p53 reactivation: inactive; FLuc modulator: inactive

How did CCCC(=O)NC(=S)Nc1sc2c(c1C(N)=O)CCC2 do in these assays?
Rab9 prom act: inactive; ELG1 genotox: inactive; SMN2 splice up: inconclusive; NPC1 prom act: inactive; p53 reactivation: inactive; FLuc modulator: 4.26µM

What do the screens show for `CCOc1cc(C(=O)N/N=C/C(Br)=C/c2ccccc2)cc(OCC)c1OCC`?
Rab9 prom act: inactive; ELG1 genotox: inactive; SMN2 splice up: inactive; NPC1 prom act: inactive; p53 reactivation: inactive; FLuc modulator: inactive

How did Cn1nnc(NC(=O)c2ccc(C(C)(C)C)cc2)n1 do in these assays?
Rab9 prom act: 1.58µM; ELG1 genotox: inconclusive; SMN2 splice up: 22.4µM; NPC1 prom act: 3.16µM; p53 reactivation: inconclusive; FLuc modulator: 3.38µM

What do the screens show for `O=C(CSc1nccc(=O)[nH]1)NC1CCCC1`?
Rab9 prom act: inactive; ELG1 genotox: inactive; NPC1 prom act: inactive; p53 reactivation: inactive; FLuc modulator: inactive

Results for C/C(=N\NC1=NCCN1)c1ccc(Cl)cc1 ?
Rab9 prom act: inactive; ELG1 genotox: inactive; NPC1 prom act: inactive; p53 reactivation: inactive; FLuc modulator: inactive

Results for COc1cccc(N2CCN(C(=O)CN3CCSc4ccc(S(=O)(=O)N(C)C)cc43)CC2)c1 ?
FLuc modulator: inactive

What do the screens show for `COc1cccc(-c2noc(-c3cccnc3)n2)c1`?
Rab9 prom act: 2.5µM; ELG1 genotox: inconclusive; SMN2 splice up: 20µM; NPC1 prom act: 3.5µM; p53 reactivation: inconclusive; FLuc modulator: 5.4µM

How did COC(=O)c1ccccc1 do in these assays?
SMN2 splice up: inactive

How did CCn1nc(C(=O)Nc2ccc3nc(C)sc3c2)c2ccccc2c1=O do in these assays?
Rab9 prom act: inactive; ELG1 genotox: inactive; SMN2 splice up: 4µM; NPC1 prom act: inactive; p53 reactivation: inactive; FLuc modulator: inconclusive

How did COc1ccc(N2CC(NC(=O)COc3ccc(F)cc3)CC2=O)cc1OC (configuration not stated) do in these assays?
FLuc modulator: inactive

How did O=C(Nc1ccc(N2CCOCC2)c(Cl)c1)c1cccnc1 do in these assays?
Rab9 prom act: inactive; ELG1 genotox: 20.6µM; SMN2 splice up: inconclusive; NPC1 prom act: inactive; p53 reactivation: inconclusive; FLuc modulator: inconclusive

How did c1ccc2c(c1)nc(-c1ccncc1)n2CCNc1nc(CN2CCCCC2)cs1 do in these assays?
Rab9 prom act: inactive; ELG1 genotox: inactive; NPC1 prom act: inactive; FLuc modulator: inactive

How did Cc1cnc(NC(=O)c2ccc3c(c2)C(=O)N(Cc2ccco2)C3=O)s1 do in these assays?
Rab9 prom act: inactive; ELG1 genotox: inactive; SMN2 splice up: inactive; NPC1 prom act: inactive; p53 reactivation: inactive; FLuc modulator: inconclusive

What do the screens show for `CCOc1ccc(OCc2ccc(C(=O)N3CCCC3)o2)cc1`?
Rab9 prom act: inactive; ELG1 genotox: inactive; SMN2 splice up: inactive; NPC1 prom act: inconclusive; p53 reactivation: inactive; FLuc modulator: inconclusive

Results for Cc1cc(NC(=O)c2ccc(F)cc2F)n(-c2nc3ccccc3[nH]2)n1 ?
Rab9 prom act: inactive; ELG1 genotox: inactive; SMN2 splice up: inactive; NPC1 prom act: inactive; p53 reactivation: inactive; FLuc modulator: inactive

How did O=C(NCC1CCCO1)C(c1ccncc1)N(Cc1cccs1)C(=O)CN1C(=O)c2ccccc2S1(=O)=O (configuration not stated) do in these assays?
Rab9 prom act: inactive; ELG1 genotox: inactive; NPC1 prom act: inactive; p53 reactivation: inactive; FLuc modulator: 13µM

What do the screens show for `COc1ccccc1C(=O)C1CCCN(C(=O)c2cn3cc(Cl)ccc3n2)C1` (configuration not stated)?
Rab9 prom act: inactive; ELG1 genotox: inactive; NPC1 prom act: inactive; p53 reactivation: inactive; FLuc modulator: 13µM

How did CCN(c1ccccc1)c1ncnc2c1cnn2-c1ccc(OC)cc1 do in these assays?
FLuc modulator: 6.75µM

What do the screens show for `Cc1ccc(N=Nc2ccc(O)cc2)c(Br)c1`?
Rab9 prom act: 3.2µM; ELG1 genotox: 12µM; NPC1 prom act: inconclusive; p53 reactivation: inactive; FLuc modulator: 3.4µM

Results for Cc1ccc(-c2cc(-c3cccc(F)c3)n[nH]2)c(O)c1 ?
Rab9 prom act: 4µM; ELG1 genotox: inconclusive; SMN2 splice up: 14µM; NPC1 prom act: inconclusive; p53 reactivation: inconclusive; FLuc modulator: inconclusive

What do the screens show for `COc1cccc(NC(=O)C2CCC(CNS(=O)(=O)c3ccc4c(c3)CC(C)N4C(C)=O)CC2)c1` (configuration not stated)?
Rab9 prom act: inactive; ELG1 genotox: inactive[9.26 µM]; NPC1 prom act: inactive; p53 reactivation: inactive; FLuc modulator: inactive

Results for Cc1cccc(N2CCN(C(=O)NC3CCCCC3)CC2C)c1 (configuration not stated) ?
Rab9 prom act: inactive; ELG1 genotox: inactive; NPC1 prom act: inactive; p53 reactivation: inactive; FLuc modulator: inactive

Results for O=C(CSc1ccc(-c2ccc(F)cc2)nn1)NCc1ccco1 ?
Rab9 prom act: inactive; ELG1 genotox: inactive; SMN2 splice up: inactive; NPC1 prom act: inactive; p53 reactivation: inactive; FLuc modulator: inactive

How did Cc1ccccc1NC(=O)Nc1ccccc1C(=O)NCc1ccccc1 do in these assays?
Rab9 prom act: inactive; ELG1 genotox: inactive; SMN2 splice up: inactive; NPC1 prom act: inactive; p53 reactivation: inactive; FLuc modulator: inactive

How did CCOC(=O)N1CCN(C(=O)CSc2nnc(-c3ccc(C(C)(C)C)cc3)o2)CC1 do in these assays?
Rab9 prom act: inactive; ELG1 genotox: inactive; SMN2 splice up: inactive; NPC1 prom act: inactive; p53 reactivation: inactive; FLuc modulator: 3.38µM

Results for CCC(C)(C)NC(=O)CCCSc1nc2ccccc2s1 ?
Rab9 prom act: inconclusive; ELG1 genotox: inactive; SMN2 splice up: inconclusive; NPC1 prom act: inconclusive; p53 reactivation: inactive; FLuc modulator: 24µM

What do the screens show for `Cc1ccccc1OCc1ccc(-c2nc(C#N)c(NCCCN(C)C)o2)o1`?
FLuc modulator: inactive

How did O=C(NCc1cccnc1)C1CC(=O)N(CCc2ccccc2)C1 (configuration not stated) do in these assays?
Rab9 prom act: inactive; ELG1 genotox: inactive; SMN2 splice up: inactive; NPC1 prom act: inactive; p53 reactivation: inactive; FLuc modulator: inactive

What do the screens show for `O=C(CCCN1C(=O)/C(=C/c2ccccc2)SC1=S)Nc1ccc(C(=O)O)c(O)c1`?
Rab9 prom act: inactive; ELG1 genotox: inactive; NPC1 prom act: inactive; p53 reactivation: inactive; FLuc modulator: 12µM

How did Cc1cc(O)c(C=Nc2ccc(N3CCOCC3)cc2)c(C)c1Cl do in these assays?
Rab9 prom act: inactive; ELG1 genotox: inactive; NPC1 prom act: inactive; p53 reactivation: inactive; FLuc modulator: 4.8µM

Results for O=C(Nc1ccc([N+](=O)[O-])cc1)c1cc(Cl)sc1Cl ?
Rab9 prom act: inactive; ELG1 genotox: inactive; NPC1 prom act: inactive; p53 reactivation: inactive; FLuc modulator: inactive

What do the screens show for `N/C(=N\OC(=O)c1cc(-c2ccccc2)nc2ccccc12)c1ccccn1`?
Rab9 prom act: inactive; ELG1 genotox: inactive; NPC1 prom act: inactive; p53 reactivation: inactive; FLuc modulator: 9.5µM

What do the screens show for `COc1nc(C)ccc1-c1noc(-c2cccs2)n1`?
Rab9 prom act: 0.5µM; ELG1 genotox: inconclusive; NPC1 prom act: 0.56µM; p53 reactivation: inconclusive; FLuc modulator: 1.5µM

What do the screens show for `CCOC(=O)c1sc2ncn(CC(=O)N(CC)CC)c(=O)c2c1C`?
Rab9 prom act: inactive; ELG1 genotox: inactive; SMN2 splice up: inactive; NPC1 prom act: inactive; p53 reactivation: inactive; FLuc modulator: inactive
